In PubChem BioAssay (NCI) one finds growth data, which are given here for 8 compounds.

This is part of a sample that, as a whole, favours compounds with a hit. Of some 83,000 tested, about 20% had one in any assay.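 Interpretation: 100, growth as untreated; towards 0, rising growth inhibition; 0, no net growth; 0 to -100, cell death. Compounds scoring below 10 were considered active.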 Unmarked numbers belong to inactive results. Activity calls are given as the source filed them.

Common to all, as to test: NCI-60 one-dose screen, 48 h (100 = growth as untreated, 0 = no growth, -100 = all killed)
One assay concerns DU-145 prostate. To be noted: 10 µM unless noted.
The test system of another assay is K-562 leukemia. The settings on record: 10 µM unless noted.
In another assay the test system is MALME-3M melanoma. The settings on record: 10 µM unless noted.
In another assay the test system is MDA-MB-231 breast. To be noted: 10 µM unless noted.
A further assay concerns RXF 393 renal. The settings on record: 10 µM unless noted.
The subject of the next assay is SF-268 CNS. To be noted: 10 µM unless noted.
The next assay concerns SF-295 CNS. To be noted: 10 µM unless noted.
The next assay deals with SF-539 CNS. The settings on record: 10 µM unless noted.
The test system of another assay is UACC-257 melanoma. The settings on record: 10 µM unless noted.
For the next assay, the system named is M14 melanoma. To be noted: 10 µM unless noted.
In another assay the test system is HCT-15 colon. The settings on record: 10 µM unless noted.
Another assay concerns HT29 colon. The settings on record: 10 µM unless noted.
For the next assay, the system named is SNB-19 CNS. The settings on record: 10 µM unless noted.
Another assay deals with U251 CNS. The settings on record: 10 µM unless noted.
Another assay relates to PC-3 prostate. The settings on record: 10 µM unless noted.
In another assay the test system is SK-MEL-5 melanoma. To be noted: 10 µM unless noted.
The test system of another assay is LOX IMVI melanoma. To be noted: 10 µM.
Another assay relates to SK-MEL-28 melanoma. To be noted: 10 µM unless noted.
A further assay deals with UACC-62 melanoma. The settings on record: 10 µM unless noted.
In a further assay the test system is SNB-75 CNS. The settings on record: 10 µM unless noted.

For `COc1ccc(-c2nc3cc(C)ccc3n2CC(=O)N=Nc2c(O)[nH]c3ccc(Cl)cc23)cc1`, the growth in the assay with DU-145 prostate is 15%; in the assay on K-562 leukemia, 4.54% (active); in the assay on MALME-3M melanoma, -56.9% (active); in the assay with MDA-MB-231 breast, -43.8% (active); in the assay on RXF 393 renal it was -63.2% (active); with SF-268 CNS, 21.6%. In addition, the growth is -67.5% (active) in the assay on SF-295 CNS; -52.7% (active) in the assay on SF-539 CNS; -31.2% (active) with UACC-257 melanoma; -44.6% (active) in the assay with M14 melanoma; -71.2% (active) with HCT-15 colon; -71.1% (active) with HT29 colon. Also, the growth is 31.4% in the assay on SNB-19 CNS; -73.9% (active) with U251 CNS; 9.75% (active) with PC-3 prostate; -36.2% (active) in the assay on SK-MEL-5 melanoma; -93.4% (active) in the assay with LOX IMVI melanoma; -67.6% (active) in the assay on SK-MEL-28 melanoma.

In the case of `C=C1CCC2C3(C)COC(c4ccccc4)OC3CCC2(C)C1CC(Sc1ccccc1)C1=CCOC1=O` (stereo not drawn), the growth was 70.6% in the assay on DU-145 prostate; 7.88% (active) in the assay on K-562 leukemia; 92.8% with MALME-3M melanoma; 62.5% with MDA-MB-231 breast; 72.7% in the assay with RXF 393 renal; 83.3% in the assay with SF-268 CNS. The growth is 62.7% in the assay with SF-295 CNS; 17.7% in the assay with SF-539 CNS; 63.8% in the assay on UACC-257 melanoma; 53.7% with M14 melanoma; 5.46% (active) in the assay with HCT-15 colon; 13.8% in the assay with HT29 colon. The growth is 85.5% in the assay on SNB-19 CNS; 17.5% in the assay with U251 CNS; 29.3% with PC-3 prostate; 55.2% in the assay on SK-MEL-5 melanoma; 39.5% with UACC-62 melanoma; -98% (active) in the assay with LOX IMVI melanoma. Moreover, the growth with SK-MEL-28 melanoma is 82.5%.

For the compound `NS(=O)(=O)c1ccc(CCNC(=O)CSc2ccc(-c3ccc(Br)cc3)nn2)cc1`, the growth with DU-145 prostate was 71.1%; in the assay with K-562 leukemia, 36%; in the assay on MALME-3M melanoma, 75.9%; in the assay on MDA-MB-231 breast it was 85.2%; with RXF 393 renal it was 87.7%; in the assay with SF-268 CNS, 72.5%. In addition, the growth in the assay with SF-295 CNS is 59.9%; with SF-539 CNS, 79.2%; in the assay on UACC-257 melanoma, 38.5%; in the assay with M14 melanoma it was 77%; in the assay on HCT-15 colon, 97.4%; in the assay on HT29 colon, 82.6%. In addition, the growth was 61.5% with SNB-19 CNS; 76% with U251 CNS; 74% with PC-3 prostate; 28.4% in the assay on SK-MEL-5 melanoma; 59.8% in the assay on LOX IMVI melanoma; 78.1% in the assay on SK-MEL-28 melanoma.

Take `Cc1occc1C(=O)NN1C(=O)/C(=C/C=C/c2ccc([N+](=O)[O-])o2)SC1=S`: the growth in the assay on DU-145 prostate is -57.7% (active); in the assay with K-562 leukemia it was 11.2%; in the assay on MALME-3M melanoma, -78.6% (active); with MDA-MB-231 breast, -89% (active); in the assay on RXF 393 renal, -88.1% (active); with SF-268 CNS, -64.3% (active). Moreover, the growth with SF-295 CNS is 47%; with SF-539 CNS, -99.4% (active); in the assay with UACC-257 melanoma it was -44.5% (active); in the assay with M14 melanoma, -65.1% (active); in the assay on HCT-15 colon, -75.5% (active); in the assay with SNB-75 CNS, -13.4% (active). Besides, the growth in the assay on SNB-19 CNS is 12.6%; in the assay with U251 CNS it was -92.7% (active); with PC-3 prostate, 0.198% (active); in the assay on SK-MEL-5 melanoma, -96.7% (active); in the assay with UACC-62 melanoma it was -91.9% (active); with LOX IMVI melanoma it was -95.9% (active). Also, in the assay with SK-MEL-28 melanoma, the growth is -73.2% (active).

Consider `COc1c(F)ccc(C(=O)Nc2ccc3nc(NC(=O)C4CCCN(S(=O)(=O)c5ccc(C(F)(F)F)cc5)C4)sc3c2)c1F` (stereo not drawn), for which the growth is 88% in the assay on DU-145 prostate; 64.6% in the assay with K-562 leukemia; 89% in the assay on MALME-3M melanoma; 81.3% with MDA-MB-231 breast; 9.04% (active) with RXF 393 renal; 68% with SF-268 CNS. In addition, the growth with SF-295 CNS is 74.7%; in the assay on SF-539 CNS, 68.4%; with UACC-257 melanoma, 86.3%; with M14 melanoma, 79.3%; in the assay with HCT-15 colon it was 85.7%; in the assay on HT29 colon, 79.1%. Further, the growth with SNB-19 CNS is 83.8%; with U251 CNS, 76%; in the assay with PC-3 prostate it was 57.7%; in the assay with SK-MEL-5 melanoma it was 84.9%; in the assay on UACC-62 melanoma, 65.8%; with LOX IMVI melanoma it was 83.3%. Besides, the growth in the assay on SK-MEL-28 melanoma is 92.3%.

In the case of `COc1ccc2c(c1)c(/C=N/Nc1ccc3ccccc3n1)cn2C`, the growth in the assay on DU-145 prostate is 36.2%; with K-562 leukemia it was -40.1% (active); in the assay with MALME-3M melanoma, 12.6%; with MDA-MB-231 breast it was -23.1% (active); with RXF 393 renal, 33.4%; in the assay with SF-268 CNS it was 37.2%. The growth in the assay on SF-295 CNS was -60.4% (active); in the assay with SF-539 CNS, -36.2% (active); in the assay with UACC-257 melanoma it was 61.7%; with M14 melanoma it was -6.98% (active); with HCT-15 colon it was -44.8% (active); in the assay on HT29 colon it was -66.7% (active). The growth is 71.3% with SNB-19 CNS; 7.9% (active) in the assay with U251 CNS; 7.27% (active) with PC-3 prostate; 23% in the assay on SK-MEL-5 melanoma; -1.59% (active) with SK-MEL-28 melanoma.

For the compound `COc1ccccc1C(=O)NN1C(=O)/C(=C/C2=Cc3ccccc3OC2)SC1=S`, the growth with DU-145 prostate was 112%; in the assay on K-562 leukemia, 101%; with MALME-3M melanoma, 99.3%; in the assay on MDA-MB-231 breast, 102%; in the assay with RXF 393 renal it was 114%; in the assay with SF-268 CNS, 109%. The growth is 109% in the assay on SF-295 CNS; 95.4% in the assay on SF-539 CNS; 108% in the assay on UACC-257 melanoma; 99.3% in the assay with M14 melanoma; 114% in the assay on HCT-15 colon; 110% in the assay with HT29 colon. The growth was 97.6% in the assay on SNB-19 CNS; 101% in the assay with U251 CNS; 91.2% with PC-3 prostate; 104% in the assay on SK-MEL-5 melanoma; 91.8% in the assay with UACC-62 melanoma; 94% in the assay on LOX IMVI melanoma. Further, the growth in the assay on SK-MEL-28 melanoma is 109%.

`CCN(CC)CCOc1ccc(Nc2ncc3cc(-c4ccc(O)c(C#N)c4)c(=O)n(C)c3n2)cc1`: the growth in the assay on DU-145 prostate is 84.6%; with K-562 leukemia, -47.5% (active); in the assay on MALME-3M melanoma, -95.5% (active); in the assay with MDA-MB-231 breast, 11.9%; in the assay on RXF 393 renal it was 22.3%; in the assay with SF-268 CNS, 77.1%. The growth in the assay with SF-295 CNS was 90.8%; with SF-539 CNS, 62.2%; in the assay on UACC-257 melanoma, 101%; in the assay on M14 melanoma, 70.4%; with HCT-15 colon, 86.2%; in the assay on HT29 colon, -58.4% (active). Besides, the growth was 108% with SNB-19 CNS; -61.2% (active) in the assay on U251 CNS; 69.5% with PC-3 prostate; 43.8% in the assay on SK-MEL-5 melanoma; 92.1% in the assay on UACC-62 melanoma; 47% in the assay on LOX IMVI melanoma. Moreover, in the assay with SK-MEL-28 melanoma, the growth is 79.8%.
